The values below come from article PMC4336329 (PLoS ONE, 2015).

SMILES strings stand for the structures. Among all 310,000 compounds or so, about 14,000 (4.5%) showed an effect of 50% or more. Effects have a minus sign here. The entries come from a sample that favours strong results as a whole.
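Further: peak tail current of the secondary pulse compared with the same well before compound.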

This experiment deals with human ether-à-go-go-related gene (hERG) potassium channel (human, UniProt Q12809). Description: primary screen, population patch clamp on CHO cells stably expressing hERG; higher = less effect of the substance.
Sequence of human ether-à-go-go-related gene (hERG) potassium channel (Q12809 whole entry, looked up): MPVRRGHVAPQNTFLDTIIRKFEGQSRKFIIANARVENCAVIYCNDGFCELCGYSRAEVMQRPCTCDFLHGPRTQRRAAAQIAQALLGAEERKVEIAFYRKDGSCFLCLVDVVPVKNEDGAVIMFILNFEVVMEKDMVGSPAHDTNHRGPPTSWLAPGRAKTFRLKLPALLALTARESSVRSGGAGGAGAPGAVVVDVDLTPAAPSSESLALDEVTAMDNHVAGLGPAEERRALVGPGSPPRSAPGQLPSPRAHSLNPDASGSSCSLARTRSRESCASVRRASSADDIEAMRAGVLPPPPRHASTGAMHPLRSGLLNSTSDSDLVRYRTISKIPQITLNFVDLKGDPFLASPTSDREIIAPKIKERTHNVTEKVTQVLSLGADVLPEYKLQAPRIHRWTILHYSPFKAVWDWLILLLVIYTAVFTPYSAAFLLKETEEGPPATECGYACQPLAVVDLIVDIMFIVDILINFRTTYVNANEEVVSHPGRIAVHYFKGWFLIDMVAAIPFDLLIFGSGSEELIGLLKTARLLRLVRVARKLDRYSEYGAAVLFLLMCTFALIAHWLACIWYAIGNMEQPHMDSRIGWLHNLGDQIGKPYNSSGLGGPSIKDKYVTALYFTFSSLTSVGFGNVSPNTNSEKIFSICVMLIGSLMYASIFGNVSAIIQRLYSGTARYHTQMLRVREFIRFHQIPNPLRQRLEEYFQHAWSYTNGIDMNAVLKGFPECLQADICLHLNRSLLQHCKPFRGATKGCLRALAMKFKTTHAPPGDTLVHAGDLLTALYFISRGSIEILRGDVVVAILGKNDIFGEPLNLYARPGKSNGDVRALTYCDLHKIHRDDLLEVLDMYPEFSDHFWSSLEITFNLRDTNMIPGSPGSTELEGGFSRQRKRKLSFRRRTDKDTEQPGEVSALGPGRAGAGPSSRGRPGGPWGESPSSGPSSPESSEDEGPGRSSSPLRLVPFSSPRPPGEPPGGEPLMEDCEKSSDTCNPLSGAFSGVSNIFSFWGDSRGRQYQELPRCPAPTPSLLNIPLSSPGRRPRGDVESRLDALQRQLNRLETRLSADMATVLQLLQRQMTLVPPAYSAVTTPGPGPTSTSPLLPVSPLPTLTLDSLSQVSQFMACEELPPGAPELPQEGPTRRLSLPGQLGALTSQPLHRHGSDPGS
`NC(=O)c1coc(-c2ccccc2)n1`: the “hERG current change (%, negative = inhibition) at 10uM” value is 12.9%.

Take `OCCC1CN(Cc2ccc3cc(Cl)ccc3n2)CCN1Cc1ccsc1` (stereo not drawn): the “hERG current change (%, negative = inhibition) at 10uM” value was -65%.

With `CCC(CC)C(=O)OCC(=O)Nc1cccc(S(=O)(=O)N(C)c2ccccc2)c1`, the “hERG current change (%, negative = inhibition) at 10uM” value is on record as 14.3%.

With `CC(C)n1cc(CN2CCC(Oc3ccc(C(=O)N4CCCCC4)cc3)CC2)cn1`, the “hERG current change (%, negative = inhibition) at 10uM” value is -31.6%.

Regarding `O=[N+]([O-])c1ccc(N2CCN(CCO)CC2)cc1NCc1ccco1`, the “hERG current change (%, negative = inhibition) at 10uM” value is on record as -32.2%.

For `COc1cc2c(cc1OC)/C(=C/c1ccc(Cl)cc1)C(=O)OC2`, the “hERG current change (%, negative = inhibition) at 10uM” value was found to be -36.4%.

For `Cc1cccc(C)c1OCC(O)CN1CCN(c2ccccc2)CC1.Cl` (stereo not drawn), the “hERG current change (%, negative = inhibition) at 10uM” value is recorded as -53.1%.

As to `O=C(Cn1cnnn1)NCCc1ccc(Cl)cc1Cl`, the “hERG current change (%, negative = inhibition) at 10uM” value was -19.6%.

As for `CCCNC(=O)c1ccc(N2CCC3(CC2)CC(c2cccc(Br)c2)=NO3)c([N+](=O)[O-])c1`, the “hERG current change (%, negative = inhibition) at 10uM” value stood at -14.2%.

For `NCCSc1c(-c2ccc(Cl)cc2)[nH]c2ccccc12`, the “hERG current change (%, negative = inhibition) at 10uM” value was -84.3%.

With `COCCN(CC(=O)Nc1cccc(C)c1C)C(=O)c1cc(-c2cccs2)nn1-c1ccccc1`, the “hERG current change (%, negative = inhibition) at 10uM” value amounted to 1.14%.

As to `CC(C)CNS(=O)(=O)c1ccc(CCC(=O)N2CCN(c3ccccc3)CC2)cc1`, the “hERG current change (%, negative = inhibition) at 10uM” value is -91.3%.

In the case of `CCN(CC(=O)Nc1c(C(=O)OC)[nH]c2ccc(C)cc12)c1ccc2c(c1)OCO2`, the “hERG current change (%, negative = inhibition) at 10uM” value is 2.19%.

For `COC(=O)/C(=N\OCc1ccc(C#N)cc1)c1c(C)nn(C)c1C`, the “hERG current change (%, negative = inhibition) at 10uM” value is listed as -29.3%.

Take `Cn1c(SCC(=O)Nc2ncc(C(F)(F)F)cc2Cl)nnc1-c1ccc(Cl)cc1`: the “hERG current change (%, negative = inhibition) at 10uM” value is recorded as -30.8%.

As for `O=C(Cn1cnc([N+](=O)[O-])n1)NC1CC1`, the “hERG current change (%, negative = inhibition) at 10uM” value was 7.02%.

Take `Cc1[nH]nc2c1C(c1ccsc1C)C(C#N)=C(N)O2` (stereo not drawn): the “hERG current change (%, negative = inhibition) at 10uM” value was 2.25%.

Turning to `CCOc1ccc(NC(=O)c2ccc3c(=O)n4c(nc3c2)CCCCC4)cc1`, the “hERG current change (%, negative = inhibition) at 10uM” value is given as 19.5%.

For `Cc1ccccc1C(=O)N=c1sccn1C`, the “hERG current change (%, negative = inhibition) at 10uM” value is on record as 24.7%.

Regarding `Cc1occc1-c1nnc(SCC(=O)Nc2c(F)cccc2F)n1C`, the “hERG current change (%, negative = inhibition) at 10uM” value is -7.23%.

Turning to `COc1ccc(Br)cc1/C=N/Nc1ccccn1`, the “hERG current change (%, negative = inhibition) at 10uM” value is on record as 14.8%.

For the compound `COc1ccc(C)cc1NC(=O)CN1CCN(S(=O)(=O)c2ccc(F)cc2)CC1`, the “hERG current change (%, negative = inhibition) at 10uM” value worked out at 7.19%.

Take `CCN(CC(=O)NC(C)(C)C)C(=O)c1ccc(Br)cc1`: the “hERG current change (%, negative = inhibition) at 10uM” value is reported as 2.64%.

Regarding `Cc1nc2ccccc2c(C)c1CC(=O)N(C)CC(=O)Nc1cccc(F)c1`, the “hERG current change (%, negative = inhibition) at 10uM” value was -55.9%.

On to `C=CCn1c(SCC(=O)NC2CCS(=O)(=O)C2)nc2sc(CC)cc2c1=O` (stereo not drawn), for which the “hERG current change (%, negative = inhibition) at 10uM” value was determined as -47.8%.

Regarding `O=C(CCNS(=O)(=O)c1ccc(Cl)cc1)OCC(=O)N1CCN(C(=O)c2ccco2)CC1`, the “hERG current change (%, negative = inhibition) at 10uM” value is -47.4%.

For `S=c1[nH]nc(COc2ccccc2)n1/N=C/c1ccncc1`, the “hERG current change (%, negative = inhibition) at 10uM” value is 7.06%.

`CC(=O)OC(C(=O)NCc1ccc(F)cc1)c1ccccn1` (stereo not drawn): the “hERG current change (%, negative = inhibition) at 10uM” value was 4.52%.

For the compound `CC(=O)NN1C(=O)c2ccccc2NC1c1ccc([N+](=O)[O-])o1` (stereo not drawn), the “hERG current change (%, negative = inhibition) at 10uM” value is reported as 8.22%.

Consider `Cc1ccc(-n2c3c(cc(C(=O)NCC(=O)c4ccccc4)c2=O)C(=O)CCC3)cc1`, for which the “hERG current change (%, negative = inhibition) at 10uM” value is reported as 10.2%.

Consider `Cc1[nH]n(-c2ccc([N+](=O)[O-])cc2)c(=O)c1C=NCC1CCCO1` (stereo not drawn), for which the “hERG current change (%, negative = inhibition) at 10uM” value is given as 0.91%.

Turning to `COc1ccc2c(C)c(C)c(=O)oc2c1OC`, the “hERG current change (%, negative = inhibition) at 10uM” value is on record as 3.4%.

Consider `CN(NC(=O)c1ccccc1Cl)c1ncc(C(F)(F)F)cc1Cl`, for which the “hERG current change (%, negative = inhibition) at 10uM” value came to -1.95%.

In the case of `CC(C)[C@H]1CN=C2N(CCNC(=O)CCC3CCCCC3)[C@H](Cc3ccc(O)cc3)CN21`, the “hERG current change (%, negative = inhibition) at 10uM” value was -40.2%.

For `O=C(CSc1nnc(-c2cccnc2)n1CCN1CCCCC1)Nc1cccc(Cl)c1`, the “hERG current change (%, negative = inhibition) at 10uM” value was -79.8%.

Take `O=C(CN1CCCCC1)Nc1ccc(S(=O)(=O)N2CCCCCC2)cc1`: the “hERG current change (%, negative = inhibition) at 10uM” value stood at -35.5%.

On to `CC(=O)c1c(C)[nH]c(C(=O)OCn2nnc3ccccc3c2=O)c1C`, for which the “hERG current change (%, negative = inhibition) at 10uM” value amounted to 9.87%.

Regarding `CCn1c(=O)c2c(nc3n2CCCN3Cc2ccccc2)n(C)c1=O`, the “hERG current change (%, negative = inhibition) at 10uM” value is -18.2%.

As to `CCOC(=O)c1c(C)[nH]c(C(=O)CN2C(=O)NC3(CCCC3)C2=O)c1C`, the “hERG current change (%, negative = inhibition) at 10uM” value is listed as -1.87%.

Turning to `Cc1ccc(C(=O)Nc2ccccc2C(=O)O)cc1S(=O)(=O)NCc1ccccc1`, the “hERG current change (%, negative = inhibition) at 10uM” value is 9.8%.

Take `COc1ccc(C2=NCC(=O)N(CC(=O)NCc3ccco3)c3sc4c(c32)CCCC4)cc1OC`: the “hERG current change (%, negative = inhibition) at 10uM” value is -17.3%.

`CC(=O)c1cccc(NC(=O)CSc2nc(=O)n(CCN3CCOCC3)c3c2CCCC3)c1`: the “hERG current change (%, negative = inhibition) at 10uM” value is recorded as -11.2%.

Consider `Cc1ccc(-n2c(SCC(=O)Nc3ccc4cn[nH]c4c3)nnc2-c2ccco2)cc1`, for which the “hERG current change (%, negative = inhibition) at 10uM” value is reported as -62.4%.

Turning to `CCCCOCCCn1c(N)c(C(=O)OC(C)COC)c2nc3ccccc3nc21` (stereo not drawn), the “hERG current change (%, negative = inhibition) at 10uM” value is -9.66%.

`COc1cccc(C2CC(c3ccc(NS(C)(=O)=O)cc3)=NN2C(=O)c2ccccc2)c1OC` (stereo not drawn): the “hERG current change (%, negative = inhibition) at 10uM” value is given as -64.4%.

`O=C(COC(=O)CCC(=O)c1ccc(F)cc1)Nc1ccc2[nH]c(=O)[nH]c2c1`: the “hERG current change (%, negative = inhibition) at 10uM” value was -3.65%.

For `Cc1cc(C(F)(F)F)nc(SCC(=O)NC2CCCCC2)n1`, the “hERG current change (%, negative = inhibition) at 10uM” value is reported as -10%.

Turning to `CCc1ccc(-c2cc(C(=O)O)c3ccccc3n2)s1`, the “hERG current change (%, negative = inhibition) at 10uM” value is given as 16.9%.

For the compound `O=C(COc1ccc(Cl)cc1Cl)NCCCNC(=O)c1cnccn1`, the “hERG current change (%, negative = inhibition) at 10uM” value is reported as -56.5%.

For `Cc1c(N=Nc2c(O)n(C)c(=O)n(C)c2=O)c(=O)n(-c2ccccc2)n1C`, the “hERG current change (%, negative = inhibition) at 10uM” value was 8.74%.

Consider `O=C(CN1CCN(S(=O)(=O)N2CCCCCC2)CC1)Nc1ccc(Br)cc1`, for which the “hERG current change (%, negative = inhibition) at 10uM” value is reported as -74.3%.

For `O=C(OCC(=O)N1CCN(C(=O)c2ccco2)CC1)c1cc(-c2ccccc2)nc2ccccc12`, the “hERG current change (%, negative = inhibition) at 10uM” value was -60.3%.

Regarding `O=c1cc(CN2CCc3ccccc32)c2ccc(O)cc2o1`, the “hERG current change (%, negative = inhibition) at 10uM” value amounted to -0.218%.

For the compound `CC(C)c1ccc(Oc2cccc(C(=O)/C(C#N)=C/N(C)C)c2)cc1`, the “hERG current change (%, negative = inhibition) at 10uM” value was -14.6%.

With `Cc1cc2c(c(=O)n1CCCn1ccnc1)C(c1ccco1)C(C#N)=C(N)O2` (stereo not drawn), the “hERG current change (%, negative = inhibition) at 10uM” value worked out at -3.23%.

`O=C(Nc1ccon1)C12CC3CC(C1)CC(n1cnc([N+](=O)[O-])n1)(C3)C2`: the “hERG current change (%, negative = inhibition) at 10uM” value is listed as -50.5%.

As for `OCC1(CCc2ccccc2)CCN(Cc2cc(F)ccc2-n2cccn2)CC1`, the “hERG current change (%, negative = inhibition) at 10uM” value is reported as -78.1%.
